The source of these data is PubChem BioAssay (Tox21).

A short description of test [1]: qHTS assay to identify small molecule agonists of the androgen receptor (AR) signaling pathway in the presence of an antagonist - cell viability counter screen (AID 1259379). Further: nearly all actives have a fitted effect of over 25% in size. Further: potency means the concentration at half of the fitted maximal effect. Put shortly: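 Cytotoxicity is assessed by CellTiter-Fluor in MDA-kb2 cells carrying an MMTV-driven luciferase reporter. Cells receive 3.0uM nilutamide plus compounds at 15 concentrations and incubate 16 hr at 37C without CO2 before fluorescence reading.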

The nature of test [2]: qHTS assay to identify small molecule agonists of the estrogen receptor beta (ER-beta) signaling pathway - cell viability counter screen (AID 1259380). Further: nearly all actives have a fitted effect of over 30% in size. Further: potency means the concentration at half of the fitted maximal effect. An outline of the steps:
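Cytotoxicity is measured in parallel with the reporter screen: after 16 hr compound exposure at 37C and a 2 hr LiveBLAzer step, CellTiter-Glo is added to the same ER-beta-UAS-bla HEK293T wells and luminescence read after 30 min.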

A short description of test [3]: qHTS assay to identify small molecule antagonists of the estrogen receptor beta (ER-beta) signaling pathway - cell viability counter screen (AID 1259382). Further: nearly all actives have a fitted effect of over 55% in size. Further: potency means the concentration at half of the fitted maximal effect. An outline of the steps: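 Cytotoxicity counter screen multiplexed with the beta-lactamase antagonist assay: GripTite HEK293T ER-beta-bla cells were treated 16 hr with test chemicals in the presence of 1nM 17-beta-estradiol, and viability was measured by CellTiter-Glo.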

For test [4], the target named is Estrogen receptor (Homo sapiens) (UniProt P03372). Briefly: qHTS assay to identify small molecule agonists of the estrogen receptor alpha (ER-alpha) signaling pathway in the presence of an antagonist (AID 1259383; calls by dose curve; further: top concentration of the series differs between compounds; nearly all actives have a fitted effect of over 15% in size). An outline of the steps:
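Agonist-mode confirmation in the presence of the ER antagonist ICI-182,780 at 10.0nM final. Breast-derived VM7Luc4E2 reporter cells were exposed to compounds for 22hr, and ERE-driven luciferase was quantified by luminescence.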

Test [5] is described as follows: qHTS assay to identify small molecule agonists or antagonists of the thyroid stimulating hormone receptor (TSHR) signaling pathway - wild type cell line counter screen (AID 1259384; calls by dose curve). An outline of the steps:
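Wild-type HEK293 cells were plated 18 h at 37 C/5% CO2, pin-dosed with compound plus Ro20-1724 medium, held 30 min at room temperature, then given cAMP-d2 and anti-cAMP-cryptate; fluorescence was read after 1 h. Fifteen concentrations, triplicate.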

A short description of test [6]: qHTS assay to identify small molecule agonists of the estrogen receptor alpha (ER-alpha) signaling pathway in the presence of an antagonist - cell viability counter screen (AID 1259386).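 Further: cells exposed to compounds for 22 h at 37 °C before the viability read; nearly all actives have a fitted effect of over 30% in size.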 Further: potency means the concentration at half of the fitted maximal effect. An outline of the steps: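 Cytotoxicity was measured in parallel with the ERE-luciferase agonist screen, in the same wells. The cells were VM7Luc4E2, which endogenously express ER-alpha, and treatment was with compounds plus 10.0nM ICI-182,780 for 22hr.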

The target in test [7] is Androgen receptor (Homo sapiens) (UniProt P10275). Briefly: qHTS assay to identify small molecule agonists of the androgen receptor (AR) signaling pathway in the presence of an antagonist (AID 1259381; calls by dose curve; further: nearly all actives have a fitted effect of over 15% in size; further: potency means the concentration at half of the fitted maximal effect). Put shortly: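 Agonist-mode confirmation screen: human MDA-kb2 cells stably expressing luciferase under an MMTV promoter bearing AR and GR response elements, co-treated with 3.0uM nilutamide (final). Luminescence measured after 16hr compound incubation.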

For test [8], the target named is Thyrotropin receptor (Homo sapiens) (UniProt P16473). As to the kind of experiment: qHTS assay to identify small molecule antagonists of the thyroid stimulating hormone receptor (TSHR) signaling pathway (AID 1259385; calls by dose curve; further: nearly all actives have a fitted effect of over 20% in size). Put shortly: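 TSHR-HEK293 cells were plated and held 18 h at 37C/5% CO2, then given compound plus Ro20-1724 and stimulated with TSH at 1.5 ng/mL final. After 30 min at room temperature, cAMP was detected with cAMP-d2/anti-cAMP-cryptate (1 h) by fluorescence.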

Values joined by “and” are separate entries in the source; they are usually repeats but may differ in a detail not shown here. Equal entries are not always repeated. Records with an inconclusive call do not appear. Where a structure was tested more than once in an assay, its records may differ in their call. Active and inactive are the calls of the source. Unless noted, the call rests on the fitted dose curve; in most records, active means well fitted curve in the direction sought with a large enough effect in the repeat runs; inconclusive means weak or mixed curves; inactive means no such curve, though single readings can be large; an effect the other way counts as inactive or inconclusive.

Androgen receptor (Homo sapiens), sequence (P10275 whole entry, looked up): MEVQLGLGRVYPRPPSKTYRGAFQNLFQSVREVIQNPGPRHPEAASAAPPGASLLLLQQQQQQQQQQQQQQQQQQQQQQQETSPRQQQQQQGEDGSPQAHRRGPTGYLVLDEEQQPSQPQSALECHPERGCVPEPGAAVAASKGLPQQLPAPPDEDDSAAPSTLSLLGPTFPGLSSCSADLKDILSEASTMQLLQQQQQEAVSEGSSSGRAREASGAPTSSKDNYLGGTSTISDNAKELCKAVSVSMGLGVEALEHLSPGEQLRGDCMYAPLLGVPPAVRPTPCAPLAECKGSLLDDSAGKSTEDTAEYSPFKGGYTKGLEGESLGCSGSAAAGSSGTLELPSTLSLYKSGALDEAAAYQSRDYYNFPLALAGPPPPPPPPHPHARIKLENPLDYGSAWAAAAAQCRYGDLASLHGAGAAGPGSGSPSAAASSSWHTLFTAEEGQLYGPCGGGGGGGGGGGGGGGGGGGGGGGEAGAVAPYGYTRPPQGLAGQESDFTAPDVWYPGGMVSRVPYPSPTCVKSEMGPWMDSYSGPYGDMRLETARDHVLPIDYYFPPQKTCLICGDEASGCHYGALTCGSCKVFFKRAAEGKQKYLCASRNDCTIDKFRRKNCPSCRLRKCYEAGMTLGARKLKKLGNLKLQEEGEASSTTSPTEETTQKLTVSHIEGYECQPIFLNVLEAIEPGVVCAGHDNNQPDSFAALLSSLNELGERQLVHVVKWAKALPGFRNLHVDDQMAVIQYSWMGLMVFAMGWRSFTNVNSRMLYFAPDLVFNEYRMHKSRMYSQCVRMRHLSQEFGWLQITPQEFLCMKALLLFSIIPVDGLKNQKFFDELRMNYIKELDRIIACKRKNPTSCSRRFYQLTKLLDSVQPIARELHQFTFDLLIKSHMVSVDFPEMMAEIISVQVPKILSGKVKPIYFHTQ
Thyrotropin receptor (Homo sapiens), sequence (P16473 whole entry, looked up): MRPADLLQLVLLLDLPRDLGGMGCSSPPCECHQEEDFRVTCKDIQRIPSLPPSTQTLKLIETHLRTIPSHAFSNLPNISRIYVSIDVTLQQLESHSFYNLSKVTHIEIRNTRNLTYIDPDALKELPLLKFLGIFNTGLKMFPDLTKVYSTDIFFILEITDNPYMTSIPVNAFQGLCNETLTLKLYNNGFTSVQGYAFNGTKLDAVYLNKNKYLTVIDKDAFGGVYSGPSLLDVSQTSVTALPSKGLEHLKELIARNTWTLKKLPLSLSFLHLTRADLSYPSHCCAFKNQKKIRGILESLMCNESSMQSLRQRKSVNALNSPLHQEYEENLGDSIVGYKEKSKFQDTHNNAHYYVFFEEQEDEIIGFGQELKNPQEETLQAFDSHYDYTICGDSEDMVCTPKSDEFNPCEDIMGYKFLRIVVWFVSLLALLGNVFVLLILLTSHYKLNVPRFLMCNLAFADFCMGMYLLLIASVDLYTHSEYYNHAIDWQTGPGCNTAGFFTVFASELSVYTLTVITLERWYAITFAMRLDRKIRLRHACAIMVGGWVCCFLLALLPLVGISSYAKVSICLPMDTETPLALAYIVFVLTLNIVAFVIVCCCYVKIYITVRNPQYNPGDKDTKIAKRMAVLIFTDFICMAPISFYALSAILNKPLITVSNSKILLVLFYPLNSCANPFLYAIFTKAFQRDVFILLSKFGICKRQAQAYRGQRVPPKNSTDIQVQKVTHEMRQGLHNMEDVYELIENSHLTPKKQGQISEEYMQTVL
Estrogen receptor (Homo sapiens), sequence (P03372 whole entry, looked up): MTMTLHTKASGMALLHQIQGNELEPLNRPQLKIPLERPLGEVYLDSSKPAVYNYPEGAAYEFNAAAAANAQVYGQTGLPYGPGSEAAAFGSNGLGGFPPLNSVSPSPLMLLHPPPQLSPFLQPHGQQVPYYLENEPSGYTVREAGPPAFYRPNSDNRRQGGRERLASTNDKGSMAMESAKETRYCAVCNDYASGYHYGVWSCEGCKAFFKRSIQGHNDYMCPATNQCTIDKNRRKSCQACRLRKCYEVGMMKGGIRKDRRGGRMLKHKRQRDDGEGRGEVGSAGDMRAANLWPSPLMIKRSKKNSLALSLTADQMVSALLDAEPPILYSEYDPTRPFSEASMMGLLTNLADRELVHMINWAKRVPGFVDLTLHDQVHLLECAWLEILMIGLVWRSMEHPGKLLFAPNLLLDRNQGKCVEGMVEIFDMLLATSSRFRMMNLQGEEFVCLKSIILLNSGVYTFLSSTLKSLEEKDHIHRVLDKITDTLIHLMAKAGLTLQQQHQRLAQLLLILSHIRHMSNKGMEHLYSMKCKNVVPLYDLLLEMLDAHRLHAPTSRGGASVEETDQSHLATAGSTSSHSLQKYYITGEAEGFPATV

With `ClP(Cl)(Cl)(Cl)Cl`, the Potency result in test [1], in test [2], in test [3], in test [4] and in test [6] was “inactive” throughout. Besides, in test [5], the compound was classed as inactive.

Regarding `CCOP(=O)(OCC)O/C(=C/Cl)c1ccc(Cl)cc1Cl`, the Potency result in test [2], in test [3], in test [4] and in test [6] was “inactive” each time. Also, the outcome in test [5] was inactive.

As for `COC(=O)c1cncn1C(C)c1ccccc1` (configuration not stated), the Potency result in test [1], in test [2], in test [3], in test [4] and in test [6] was “inactive” each time. Moreover, in test [5], the outcome was inactive.

`BrCC(Br)C1CCC(Br)C(Br)C1` (configuration not stated): the Potency result in test [1], in test [2], in test [3] and in test [6] was “inactive” in each case. For the same compound, the call in test [5] was inactive.

For `COP(=O)(OC)O/C(=C/Cl)c1cc(Cl)c(Cl)cc1Cl`, the Potency result in test [7], in test [3], in test [4] and in test [6] was “inactive” throughout. Besides, in test [5], the compound was called inactive.

For the compound `CC1CC(CC2CCC(N)C(C)C2)CCC1N` (configuration not stated), the Potency in test [1] was 27.8 µM (active). The Potency result in test [7], in test [3], in test [4] and in test [8] was “inactive” in each case. Moreover, the call in test [5] was inactive.

With `N#Cc1cc(I)c(O)c(I)c1`, the Potency result in test [2], in test [7] and in test [3] was “inactive” throughout. Besides, in test [5], the result was inactive. Also, the Potency in test [6] was 48.6 µM (active).

For `CCn1cc[n+](C)c1`, in test [1], the Potency result was “inactive and 27.6 µM (active)”. The Potency result in test [2], in test [3] and in test [6] was “inactive” each time.

For the compound `O=NN1CCNCC1`, the Potency entry in test [1], in test [2], in test [3], in test [4] and in test [6] was “inactive” in each case.

Take `COc1nn(CSP(=S)(OC)OC)c(=O)s1`: the Potency entry in test [1], in test [3], in test [4] and in test [6] was “inactive” each time. Also, the compound was classed as inactive in test [5].

With `CC(C)(C)C(O)C(Oc1ccc(Cl)cc1)n1cncn1` (configuration not stated), the Potency result in test [1], in test [3], in test [8] and in test [6] was “inactive” throughout. The result in test [5] was inactive.

Turning to `II`, the Potency result in test [1], in test [7], in test [4] and in test [6] was “inactive” in each case.

Consider `CC(C)O.CC(C)O.OCCN(CCO)CCO.OCCN(CCO)CCO.[Ti]`, for which the Potency entry in test [1], in test [2], in test [3] and in test [6] was “inactive” each time. Also, in test [5], the call was inactive.

Turning to `CC(C)(C)c1cc([N+](=O)[O-])cc([N+](=O)[O-])c1O`, the Potency is 15.3 µM (active) in test [1] and 19.3 µM (active) in test [6]. In addition, the Potency entry in test [3] is “inactive”. The result in test [5] was inactive.

Take `C/C(=C\c1ccccc1)[N+](=O)[O-]`: the Potency in test [1] was 24.3 µM (active). For the same compound, the Potency entry in test [7], in test [3] and in test [4] was “inactive” in each case. In addition, in test [5], the compound was classed as inactive.

As for `Cc1ccc(-c2c(Cl)nc(C#N)n2S(=O)(=O)N(C)C)cc1`, the Potency in test [1] is 48.5 µM (active); in test [3] it was 27.3 µM (active). Besides, the Potency entry in test [7], in test [4] and in test [6] was “inactive” in each case.

For `O=C1NCN(c2ccccc2)C12CCN(CCCOc1ccc(F)cc1)CC2`, in test [4], the Potency result is “inactive”.

In the case of `CC(O)(CS(=O)(=O)c1ccc(F)cc1)C(=O)Nc1ccc(C#N)c(C(F)(F)F)c1` (configuration not stated), the Potency result in test [1], in test [4] and in test [6] was “inactive” throughout. Moreover, the Potency in test [2] is 31.8 µM (active); in test [3], 28.3 µM (active).

On to `O=C(OC1CCCCC1)c1ccccc1C(=O)OC1CCCCC1`, for which the Potency entry in test [1], in test [4] and in test [8] was “inactive” in each case. In addition, the call in test [5] was inactive.

On to `O=C(Nc1ccccc1)Nc1ccnc(Cl)c1`, for which, in test [1], the Potency was 61.1 µM (active). Besides, the Potency entry in test [7] and in test [3] was “inactive” each time. Also, the compound was classed as inactive in test [5].

With `C/C=C/C=O`, the Potency result in test [1], in test [3] and in test [6] was “inactive” in each case.

On to `C=CC(=O)NCNC(=O)C=C`, for which the Potency entry in test [1], in test [3], in test [4] and in test [6] was “inactive” in each case. In test [7], the Potency was 48.6 µM (active). For the same compound, the outcome in test [5] was inactive.

Regarding `Brc1ccc(Oc2ccccc2)cc1`, the Potency result in test [1], in test [3], in test [4], in test [8] and in test [6] was “inactive” in each case. The compound was called inactive in test [5].

Regarding `C=CC(C)=O`, the Potency entry in test [1], in test [2], in test [3], in test [4] and in test [6] was “inactive” throughout. In addition, the outcome in test [5] was inactive.

In the case of `O=S(=O)(Cl)c1ccccc1`, the Potency entry in test [1], in test [2], in test [3] and in test [6] was “inactive” in each case. The compound was classed as inactive in test [5].

For `CN(N=O)c1ccc([N+](=O)[O-])cc1`, the Potency result in test [2], in test [3] and in test [4] was “inactive” throughout.

`COP(=S)(Oc1cc(Cl)c(Br)cc1Cl)c1ccccc1` (configuration not stated): the Potency entry in test [1], in test [7], in test [3], in test [4], in test [8] and in test [6] was “inactive” each time. The compound was called inactive in test [5].

`O=C(O)C1(c2ccc3c(c2)OC[C@H](Cc2ccc(-c4ccccc4)cc2)[C@H]3O)CCCC1`: the Potency in test [2] is 27.3 µM (active). Further, the result in test [5] was inactive. Also, the Potency result in test [8] and in test [6] was “inactive” each time.

Consider `CN(C)c1ccc(N(C)C)cc1`, for which the Potency result in test [1] and in test [4] was “inactive” each time. For the same compound, the result in test [5] was inactive.
